Test results published in PubChem BioAssay AID1508600 (Functional Genomics Laboratory (NCATS/FGL), 2020).
In all, about 53,000 sequences went through this assay and about 3,700 (7%) were called active.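 Rule for the calls: active = gene knockdowns whose robust z-score for IL-1 alpha signal is at least 2 or at most -2, so actives lie on both sides; inactive = the rest.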 The entries come from a sample that favours actives as a whole.

Assay: Components of the Cytosolic LPS Sensing Pathway: Gene Identification via Genome-wide siRNA Screen;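 note: robust z of the log signal after scaling to non-targeting control siRNA wells of the plate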
Conditions: RAW264.7 macrophages, IL-1a HTRF, actives lie on both sides, screened at 100 nM (by protocol), cells primed 5 h with Pam3CSK4 first
Procedure, shortened: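 RAW264.7 mouse macrophages reverse-transfected with single siRNAs (100 nM final) for 48h, primed with Pam3CSK4 for 5 hours, then transfected with LipidA for 24 hour. Supernatant IL-1a read by HTRF; values normalized to negative-control median, log-transformed robust z-scores.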

Q: For GGUACUUCAUCGAUUCAGCTT against Zfp593, which z-score is on record?
A: -0.561 (inactive)

Q: For GGUGAUGCUUCUUGGAGACTT against Rab37, which z-score is on record?
A: -0.59 (inactive)

Q: Which z-score does the source give for GUUGACUGUACCCGAUACATT against Mxd3 here?
A: -0.0552 (inactive)

Q: For “CCAUGAGUUCAGAUGAUGATT against Ints10”, which z-score is on record?
A: -1.11 (inactive)

Q: Which z-score does the source give for GCAGAGGAGUUUUCAAUUUTT against Il17rb here?
A: 0.997 (inactive)

Q: Which z-score does the source give for GGAUUGGCAACCUCCAUUUTT against Kdm5a here?
A: -0.312 (inactive)

Q: With GGGAAUGUCUGAAAGUCCCTT against Klhdc10 as the sequence, how does the z-score read?
A: 0.66 (inactive)

Q: For GAGCCAUAUACCUCGUCCUTT against Mier2, which z-score is on record?
A: -0.531 (inactive)

Q: For GGUCUACUGACUCAAAGUCTT against Mrps33, which z-score is on record?
A: 2.2 (active)

Q: With CCCAGUUGGUGUUUAUAUATT against Ppp3cb as the sequence, how does the z-score read?
A: 0.115 (inactive)

Q: For GCUGAAUAGCCUCUAUCUATT against Rasgrp4, which z-score is on record?
A: 0.261 (inactive)

Q: For GGAAAGAAAAACGUAGGCGTT against 4933402J07Rik, which z-score is on record?
A: -1.16 (inactive)

Q: With CCAUUCAUACCAUACCUGUTT against Tmem50a as the sequence, how does the z-score read?
A: -0.521 (inactive)

Q: For GGGAGAUGAGUUUUCUGAUTT against Cyp2c70, which z-score is on record?
A: 1.15 (inactive)

Q: With GGAUUUUUAUGAUAGUGACTT against Slc4a1ap as the sequence, how does the z-score read?
A: -0.747 (inactive)

Q: With GCCAUUGCUAUCCAUCGUGTT against Ddx39b as the sequence, how does the z-score read?
A: -2.57 (active)

Q: With GCAACAGUUGGUCUAAAAUTT against Psma1 as the sequence, how does the z-score read?
A: -2.11 (active)

Q: Which z-score does the source give for GGCAUCAAUAGGAAGAUGCTT against Rgs19 here?
A: 0.182 (inactive)

Q: Which z-score does the source give for GCGCACAAAAAACAUGAUATT against Plaat5 here?
A: 0.211 (inactive)

Q: For GGACAACCAAAAUGCAUUUTT against Zic3, which z-score is on record?
A: 0.517 (inactive)

Q: For GGCAUUCCAGAGAAAGCGUTT against F3, which z-score is on record?
A: -1.33 (inactive)

Q: For GACAAAACAAUUUCCUAUGTT against Olfr805, which z-score is on record?
A: -0.318 (inactive)

Q: With GGAGAACAGUCUUGAGAAATT against Crisp3 as the sequence, how does the z-score read?
A: -0.712 (inactive)

Q: With GCUACAGCUAUAUCGCUAUTT against Cnot8 as the sequence, how does the z-score read?
A: 0.625 (inactive)

Q: With CCUGCUUAGGACCAUCGACTT against Lrrn2 as the sequence, how does the z-score read?
A: -0.0914 (inactive)

Q: With GGGCCACUUUCCAAUUCAATT against Tectb as the sequence, how does the z-score read?
A: 0.817 (inactive)

Q: Which z-score does the source give for GGAGAUAAUAAUGAAGUCGTT against Sec11c here?
A: 0.353 (inactive)

Q: With GGGCUGUCUAAGAAUGCAATT against Nlrp14 as the sequence, how does the z-score read?
A: -2.08 (active)

Q: For GCGCAACUAAAACAGAUUGTT against Eif2ak1, which z-score is on record?
A: 2.2 (active)

Q: Which z-score does the source give for GGAAGGUAUCCACUGUGCATT against Nme6 here?
A: -1.46 (inactive)
